Consider 20 compounds from PubChem BioAssay AID868 (SRMLSC, 2007).

Hit rate of the full screen: of about 190,000 compounds, about 3,500 (1.8%) were called active. The sample as a whole holds a higher share of actives than the screen did. A number with no mark means an inactive call.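 The calls were made as follows: active = inhibition above a set limit, 3 SD over mean compound inhibition (cut at about 8.4% in these data); inactive = the rest.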

The assay in a line: inhibitors of the yeast RAM network, primary screen, dse1pr::URA3 reporter, 5-FOA selection (AID 868).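 Also: 0% = DMSO-only wells with no growth and 100% = 10 µM 1-NA-PP1 full growth; inhibition rescues growth on 5-FOA so higher OD means more RAM inhibition.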 The note with it: S. cerevisiae dse1pr::URA3 reporter, 5-FOA growth OD615, 2 d; at 50 µM; active compounds read high.
For `CC(Cc1cccs1)NCc1ccc(Cl)cc1` (stereo not given), the inhibition is 1.87%. `O=C(NC(c1ccc(Cl)cc1)P(=O)(Oc1ccccc1)Oc1ccccc1)OCc1ccccc1` (stereo not given): the inhibition was 11.3% (active). As for `CC1=CC(=Cc2sc3ccccc3[n+]2C)C=C(C)O1`, the figure is 0.13%; as for `O=C(Nc1cccc(OC(=O)N2CCCCC2)c1)N1CCOCC1`, -1.26%. Consider `Cc1ccc(-c2nn(CCC#N)cc2C(=O)O)cc1C`, for which the inhibition was -0.13%. Take `O=C(CCNS(=O)(=O)c1ccccc1)Nc1ccc(Cl)cc1C(=O)c1ccccc1`: the inhibition was 2.12%. As for `CC(=O)Nc1ccccc1C(=O)OCC(=O)c1cccc2ccccc12`, the figure is 9.49% (active); as for `O=C(Nc1cccc2ccccc12)N1CCC2(CC1)OCCO2`, 1.87%; as for `OCC#CC[N+]1(CC#Cc2ccccc2)CCCC1`, 2.58%. As for `O=C(COC(=O)c1ccccc1)Nc1ccc(Cl)cc1C(=O)c1ccccc1`, the figure is 8.43% (active); as for `Cc1ccnc(-n2c(C)cc(/C=C3\C(=O)NC(=S)N(C)C3=O)c2C)c1`, 1.13%; as for `CCOC(=O)C1SC2(C(F)(F)C(F)F)CC1(O)c1c(c(OC)c3occc3c1OC)O2` (stereo not given), 9.36% (active). In the case of `C=CCN(CC=C)C(=O)Nc1ccc(OCC)cc1` it was 1.22%; in that of `Cc1ccc(-c2cc(C(=O)N3CCC4(CC3)OCCO4)no2)cc1`, -1.75%; in that of `COC(=O)N1C(c2ccccc2)C1c1ccccc1` (stereo not given), 0.12%. As to `COc1ccc(NC(=O)N2CCC3(CC2)OCCO3)c(OC)c1`, the inhibition was 4.37%. As for `CC1CCCCN1Cc1cccnc1` (stereo not given), the figure is 1.23%; as for `CN1CCN(C(=S)SCC(=O)Nc2ccc(Cl)cc2C(=O)c2ccccc2)CC1`, -0.25%. As for `CN(C)P(=S)(Nc1ccccc1)C(Cl)(Cl)Cl` (stereo not given), the figure is 1.76%; as for `NC(=O)Cn1cc(C(=O)c2ccccc2F)c2ccccc21`, 4.57%.

One may read the inhibition as the change of the read-out against control, counted positive when it falls.
